Experimental findings from PubChem BioAssay (NCATS) are described below.

“And” between values parts separate entries of the source, which are not always exact repeats. Equal entries are not always repeated. Values without a mark were called inactive. Records with an inconclusive call do not appear. The source made the active and inactive calls. Unless noted, calls come from the whole dose curve; as a rule, active = well fitted curve in the direction sought with a large enough effect; inconclusive = small, poorly fitted or top-dose-only effect, or another doubt; inactive = no such curve, though single readings can be large; an effect the other way counts as inactive or inconclusive.

For assay [1], the target named is Thyroid hormone receptor beta (Homo sapiens) (UniProt P10828). The assay can be described thus: qHTS assay for small molecule antagonists of thyroid hormone receptor beta signaling (AID 588547; active = well fitted inhibition curve with a large enough effect in the signal ratio, with a control signal flat, not every such curve was filed as active; the % refers to the signal ratio;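 note: cells stimulated with 0.4 nM T3 agonist during compound exposure; % is set by controls: 0 for no effect and ±100 for the full control effect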). As to conditions: TR-UAS-bla HEK293, beta-lactamase ratio, antagonist mode, 18 h. The method, boiled down:
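TR-UAS-bla GripTite HEK293 cells in 2% charcoal/dextran FBS medium were preincubated 4 h at 37 C, given compound (0.59 nM to 92 uM) plus 0.4 nM T3 (final) for 18 h, then CCF4 for 2 h at RT; Hill fit gave IC50.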
In general terms: Quantitative high-throughput screening tests each substance at several concentrations.

Assay [2] concerns the target Voltage-gated inwardly rectifying potassium channel KCNH2 (Homo sapiens) (UniProt Q12809). The assay can be described thus: qHTS Assay for Small Molecule Inhibitors of the Human hERG Channel Activity (AID 588834).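 Note: top concentration of the series differs between compounds; % is set by controls: 0 for no effect and ±100 for the full control effect; lower thallium flux fluorescence means stronger hERG block; nearly all actives have a fitted effect of over 50% in size.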 The settings on record: U2OS BacMam hERG, FluxOR thallium flux fluorescence; series mostly up to 46.1 µM. An outline of the steps: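 Thallium-flux (FluxOR) read-out on FDSS: fluorescence read 10 s before and 2 min after stimulation buffer. hERG-BacMam-transduced U2OS cells, compound exposure about 10 min. AC50 by standard Hill equation.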

Assay [3] is described as follows: S16 Schwann cell viability assay (CellTiter-Glo assay) (AID 624031).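 Note: native untransfected S16 rat Schwann cells; plate controls were DMSO-treated cells for no effect and cell-free wells for full effect; nearly all actives have a fitted effect of over 70% in size.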 The settings on record: S16 rat Schwann cells viability, 24 h; series mostly up to 57.5 µM. The method, boiled down: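 Rat S16 Schwann cells without reporter constructs received compound or DMSO for 24 h at 37 °C under 5% CO2. Cellular ATP was then quantified by CellTiter-Glo luminescence, with vehicle wells defined as 0% activity and cell-free wells as reference.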
(ATP-based viability assays read luminescence as a measure of living cells.)

Assay [4] can be described thus: S16 Schwann cell PMP22 intronic element firefly luciferase assay (AID 624032).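 Note: plate controls were DMSO for no effect and PTC124 positive control mean for full effect; nearly all actives have a fitted effect of over 30% in size.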 The settings on record: S16 rat Schwann cells, PMP22 element FLuc, 24 h; series mostly up to 57.5 µM. An outline of the steps:
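Rat S16 Schwann cells stably carrying a PMP22 intronic element-driven Fluc reporter were seeded overnight, then exposed to compounds for 24 h at 37 °C. Luminescence was normalized to PTC124 (positive control) and DMSO (0% activity).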

Assay [5] can be described thus: qHTS assay for small molecule agonists of the antioxidant response element (ARE) signaling pathway (AID 651741; active = well fitted activation curve with a large enough effect in the signal ratio; the % refers to the signal ratio; note: potency is the fitted concentration of half-maximal effect; for activation: % of control where 0% means no effect). As to conditions: HepG2 ARE-bla reporter, beta-lactamase FRET ratio, 16 h; series mostly up to 96 µM. The method, boiled down: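 Reporter: beta-lactamase under ARE, stably in HepG2. Exposure: 16 h, 37 C, compounds delivered in DMSO by pin tool after 5 h cell preincubation. Readout: FRET substrate fluorescence after 2 h at RT.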

Assay [6] can be described thus: qHTS assay for small molecule activators of the p53 signaling pathway (AID 651743; active = well fitted activation curve with a large enough effect in the signal ratio, not every such curve was filed as active; the % refers to the signal ratio; note: % of control where 0% means no effect). As to conditions: HCT-116 p53RE-bla, beta-lactamase FRET ratio, 16 h; activation: stronger effect = higher value. An outline of the steps: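 Agonist-mode quantitative HTS in HCT-116 cells carrying a p53-response-element beta-lactamase reporter; 16 h compound treatment at 37 C, then FRET substrate loading for 2 h at room temperature and fluorescence read.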

The nature of assay [7]: qHTS assay for small molecule activators of the nuclear factor-kappa B (NF-kB) signaling pathway (AID 651749; active = well fitted activation curve with a large enough effect in the signal ratio; the % refers to the signal ratio; note: % of control where 0% means no effect). The settings on record: NF-kB-bla ME-180 cells, beta-lactamase FRET ratio, 16 h; stronger effect = higher value. An outline of the steps: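 Human ME-180 cervical cells with an NF-kB-bla construct; compounds added via 23 nL pin transfer, DMSO as vehicle; incubation 16 hr. Reporter activity measured by FRET disruption.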

Assay [8] is described as follows: qHTS assay for small molecule disruptors of the mitochondrial membrane potential - 1 hr assay (AID 651754; calls by dose curve; note: % is set by controls: 0 for no effect and ±100 for the full control effect; nearly all actives have a fitted effect of over 35% in size). As to conditions: series mostly up to 92.2 µM. An outline of the steps:
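Mitochondrial potential in living HepG2 cells after 1 hr compound treatment at 37C was read with Mito-MPS dye added for a further 30 min. Red aggregate and green monomer fluorescence were measured; loss of potential leaves dye as cytoplasmic monomers.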

Assay [9] in a line: qHTS assay for small molecule disruptors of the mitochondrial membrane potential - 5 hr assay (AID 651755; calls by dose curve; note: % is set by controls: 0 for no effect and ±100 for the full control effect; nearly all actives have a fitted effect of over 40% in size). The settings on record: JC-1-type ratio dye; series mostly up to 92.2 µM. The method, boiled down: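 Seed HepG2 overnight, add compound, incubate 5 hr at 37C and 5% CO2, stain 30 min with Mito-MPS, then measure monomer (490/535 nm) and aggregate (540/590 nm) fluorescence.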

For assay [10], the target named is Tumor necrosis factor (Homo sapiens) (UniProt P01375). Description: qHTS assay to identify small molecules that stimulate Tumor Necrosis Factor-alpha (TNF-alpha) secretion (AID 651757; active = well fitted curve in the direction sought with a large enough effect in the signal ratio; the % refers to the signal ratio; note: 0% is about no effect). The settings on record: Human cells, HTRF 665/615 ratio; series mostly up to 92.2 µM. The method, boiled down: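 Secreted TNF-alpha quantified by TR-FRET sandwich of two labeled anti-TNF-alpha antibodies, incubated 3 hr at room temperature. Preceded by 17 hr, 37 C compound treatment of THP-1 cells at 3000 cells/well.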
Sequence of Tumor necrosis factor (Homo sapiens) (P01375 whole entry, looked up): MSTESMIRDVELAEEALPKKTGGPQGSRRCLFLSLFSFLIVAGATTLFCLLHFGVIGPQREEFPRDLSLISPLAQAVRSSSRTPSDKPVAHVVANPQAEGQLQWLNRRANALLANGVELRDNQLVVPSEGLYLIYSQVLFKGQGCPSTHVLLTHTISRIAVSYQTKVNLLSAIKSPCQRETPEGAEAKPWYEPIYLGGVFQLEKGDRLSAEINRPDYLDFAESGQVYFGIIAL

Assay [11] can be described thus: qHTS assay to identify small molecules that stimulate interleukin-8 (IL-8) secretion (AID 651758; active = well fitted activation curve with a large enough effect in the signal ratio; the % refers to the signal ratio; note: 0% is about no effect). As to conditions: HTRF ratio (665/615); series mostly up to 92.2 µM. An outline of the steps: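 Quantitative HTS in THP-1 monocytic cells at 2000 cells per well, with 16 hrs compound incubation at 37 C. IL-8 in the medium was then quantified by HTRF immunoassay, read after 1-3 hrs at room temperature.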

Assay [12] can be described thus: qHTS assay for environmental chemicals that activate the Aryl hydrocarbon Receptor (AhR) signaling pathway (AID 651777). Note: % of control where 0% means no effect; nearly all actives have a fitted effect of over 15% in size. As to conditions: 1A2-DRE human hepatoma cells, luciferase, 24 h; activation: stronger effect = higher value. An outline of the steps:
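Measured luciferase activity, read 30 min after One-Glo addition at room temperature, from human hepatoma cells bearing a dioxin response element–CYP1A2 promoter reporter and exposed to compound for 24 hr at 37 C.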

The target of assay [13] is Peroxisome proliferator-activated receptor alpha (Homo sapiens) (UniProt Q07869). Description: qHTS assay for small molecule agonists of the peroxisome proliferator-activated receptor alpha (PPARalpha) signaling pathway (AID 651778). Note: % of control where 0% means no effect. The settings on record: PathHunter PPARalpha complementation, chemiluminescence, 6 h; stronger effect = higher value. The method, boiled down: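 Cells plated at 2,000/well and held overnight at 37 C, 5% CO2, then compound added by pin tool for 6 hr; after PathHunter detection reagent and 60 min at room temperature, chemiluminescence from enzyme complementation was read.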
Sequence of Peroxisome proliferator-activated receptor alpha (Homo sapiens) (Q07869 whole entry, looked up): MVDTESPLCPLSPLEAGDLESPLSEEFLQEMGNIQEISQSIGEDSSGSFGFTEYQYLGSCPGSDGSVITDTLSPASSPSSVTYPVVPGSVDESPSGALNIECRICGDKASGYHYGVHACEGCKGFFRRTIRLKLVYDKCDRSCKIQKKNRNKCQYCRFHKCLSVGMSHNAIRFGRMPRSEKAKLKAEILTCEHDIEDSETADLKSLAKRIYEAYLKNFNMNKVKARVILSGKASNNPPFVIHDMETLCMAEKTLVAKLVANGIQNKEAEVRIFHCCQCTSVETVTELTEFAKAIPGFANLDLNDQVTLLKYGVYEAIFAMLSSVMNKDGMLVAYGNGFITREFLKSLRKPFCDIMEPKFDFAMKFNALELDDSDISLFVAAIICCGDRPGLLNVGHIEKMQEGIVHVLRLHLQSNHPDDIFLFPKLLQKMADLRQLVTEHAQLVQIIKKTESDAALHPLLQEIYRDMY

Assay [14] is described as follows: S16 Schwann cell PMP22 intronic element beta-lactamase assay (AID 624044; calls by dose curve;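 note: 0% = DMSO and -100% = potassium clavulanate positive control; nearly all actives have a fitted effect of over 15% in size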). The settings on record: S16 rat Schwann cells, PMP22 element beta-lactamase FRET, 24 h; ratio activity, negative = inhibition: at 38.3 µM (top of the series) unless noted. An outline of the steps:
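Beta-lactamase reporter under a PMP22 intronic regulatory element in stable S16 rat Schwann cells; 24 h compound exposure. 460 nm blue signal normalized between DMSO (0%) and potassium clavulanate, with 535 nm FRET tracking viability; curves classed by r2 and response.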

In assay [15] the target is Luciferin 4-monooxygenase (Photinus pyralis) (UniProt P08659). The assay can be described thus: Biochemical firefly luciferase enzyme assay for NPC (AID 624030).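 Note: purified P. pyralis luciferase at 10 nM with luciferin and ATP substrate; 0% = DMSO and -100% = full luciferase inhibition by PTC124 control; nearly all actives have a fitted effect of over 70% in size.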 The settings on record: purified P. pyralis luciferase, luminescence, 5 min; series mostly up to 58.6 µM. An outline of the steps:
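Counter-screen for direct inhibition of the luciferase enzyme by approved-drug library compounds, run at 10 nM enzyme in 50 mM Tris acetate (final). Luminescence was read within 5 min of enzyme-buffer addition and normalized to PTC124 versus DMSO (0%).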

Sequence of Luciferin 4-monooxygenase (Photinus pyralis) (P08659 whole entry, looked up): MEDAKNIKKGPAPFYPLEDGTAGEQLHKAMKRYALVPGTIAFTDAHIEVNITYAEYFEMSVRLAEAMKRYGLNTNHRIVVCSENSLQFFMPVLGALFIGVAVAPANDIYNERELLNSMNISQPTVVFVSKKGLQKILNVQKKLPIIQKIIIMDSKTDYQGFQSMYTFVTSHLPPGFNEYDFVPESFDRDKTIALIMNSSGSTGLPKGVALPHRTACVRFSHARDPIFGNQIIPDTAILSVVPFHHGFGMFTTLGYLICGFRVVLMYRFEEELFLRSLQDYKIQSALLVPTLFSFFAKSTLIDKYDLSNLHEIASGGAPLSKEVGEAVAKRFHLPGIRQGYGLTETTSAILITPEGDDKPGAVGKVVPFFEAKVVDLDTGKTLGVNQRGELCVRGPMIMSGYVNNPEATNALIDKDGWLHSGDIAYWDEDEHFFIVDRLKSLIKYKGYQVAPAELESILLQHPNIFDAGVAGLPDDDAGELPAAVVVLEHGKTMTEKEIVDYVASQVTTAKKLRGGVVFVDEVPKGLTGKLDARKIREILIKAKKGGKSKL
Sequence of Thyroid hormone receptor beta (Homo sapiens) (P10828 whole entry, looked up): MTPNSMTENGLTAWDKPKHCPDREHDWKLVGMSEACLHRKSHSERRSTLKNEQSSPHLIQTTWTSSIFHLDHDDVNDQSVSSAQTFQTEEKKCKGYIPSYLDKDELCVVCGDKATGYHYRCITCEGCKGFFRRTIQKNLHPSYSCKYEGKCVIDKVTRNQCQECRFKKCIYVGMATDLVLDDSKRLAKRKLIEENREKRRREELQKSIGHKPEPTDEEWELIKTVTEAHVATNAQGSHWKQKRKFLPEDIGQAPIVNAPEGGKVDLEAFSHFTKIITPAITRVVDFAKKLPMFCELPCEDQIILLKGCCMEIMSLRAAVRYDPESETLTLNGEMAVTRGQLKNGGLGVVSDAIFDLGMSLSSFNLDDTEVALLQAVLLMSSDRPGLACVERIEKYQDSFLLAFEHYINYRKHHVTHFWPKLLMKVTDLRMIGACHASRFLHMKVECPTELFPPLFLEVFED
Sequence of Voltage-gated inwardly rectifying potassium channel KCNH2 (Homo sapiens) (Q12809 whole entry, looked up): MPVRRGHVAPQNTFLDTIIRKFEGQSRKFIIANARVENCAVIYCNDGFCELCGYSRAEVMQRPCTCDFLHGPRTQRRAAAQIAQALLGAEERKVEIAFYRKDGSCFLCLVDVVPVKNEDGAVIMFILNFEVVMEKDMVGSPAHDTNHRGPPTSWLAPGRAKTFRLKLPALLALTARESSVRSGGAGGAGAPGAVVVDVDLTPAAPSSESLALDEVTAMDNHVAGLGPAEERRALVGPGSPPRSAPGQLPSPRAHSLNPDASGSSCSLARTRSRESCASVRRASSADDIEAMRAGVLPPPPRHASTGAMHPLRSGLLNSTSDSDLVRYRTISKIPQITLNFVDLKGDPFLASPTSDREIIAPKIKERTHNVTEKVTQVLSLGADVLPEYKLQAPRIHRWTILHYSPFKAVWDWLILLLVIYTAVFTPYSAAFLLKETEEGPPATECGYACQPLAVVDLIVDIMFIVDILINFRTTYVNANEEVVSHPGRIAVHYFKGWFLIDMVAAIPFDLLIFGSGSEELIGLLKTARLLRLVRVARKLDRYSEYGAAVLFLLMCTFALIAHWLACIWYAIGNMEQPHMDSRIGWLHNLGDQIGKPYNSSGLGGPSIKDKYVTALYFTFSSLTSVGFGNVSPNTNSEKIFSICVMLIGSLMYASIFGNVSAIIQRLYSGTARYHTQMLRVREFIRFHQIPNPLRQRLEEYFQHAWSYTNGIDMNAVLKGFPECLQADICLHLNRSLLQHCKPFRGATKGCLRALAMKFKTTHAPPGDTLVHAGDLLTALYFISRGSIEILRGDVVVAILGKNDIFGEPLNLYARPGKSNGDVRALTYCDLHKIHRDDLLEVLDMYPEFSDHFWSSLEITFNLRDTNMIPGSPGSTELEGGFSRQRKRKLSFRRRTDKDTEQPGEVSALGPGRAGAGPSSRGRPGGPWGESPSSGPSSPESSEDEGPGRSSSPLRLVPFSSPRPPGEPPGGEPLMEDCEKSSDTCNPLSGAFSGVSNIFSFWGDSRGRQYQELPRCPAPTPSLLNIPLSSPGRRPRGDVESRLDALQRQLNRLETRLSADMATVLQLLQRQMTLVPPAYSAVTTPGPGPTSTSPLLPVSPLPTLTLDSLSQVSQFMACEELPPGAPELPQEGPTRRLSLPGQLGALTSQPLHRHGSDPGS

Consider `Nc1ncnc2c1ncn2[C@H]1CC[C@@H](CO)O1`, for which the activity change % (negative = inhibition) in assay [1] was -11% and 4.8%. For the same compound, the Potency entry in assay [2], in assay [3], in [4], in assay [5], in [8] and in assay [9] was “inactive” each time. Besides, the Potency result in assay [10] and in assay [11] was “inactive” throughout. Besides, the activation is -6.3% and -2.15% in [6]; -1.92% in assay [7]; 3.83% and -0.699% in assay [12]. Also, the max response in [13] was -1.88% and -2.98%.

As to `NCCO/C=C/[C@H](N)C(=O)O`, the activity change % (negative = inhibition) in assay [1] is 19.7%. The Potency entry in assay [2], in [3] and in assay [5] was “inactive” each time. Also, the ratio activity, negative = inhibition in assay [14] is 0.236%. For the same compound, the values for the activation in assay [6], in assay [7] and in [12] were 7.75%, -5.26% and 1.28%, respectively. In addition, the max response in [13] was 2.79%.

Consider `O=C(OCc1ccccc1)c1ccc(O)cc1`, for which the activity change % (negative = inhibition) in assay [1] was 27.2%. Besides, the Potency result in [2], in assay [3] and in [4] was “inactive” each time. The ratio activity, negative = inhibition in [14] is -2.42%. The results for the activation in assay [6] and in assay [12] were -6.7% and 0.611%, respectively. In [13], the max response is -0.0988%.

As to `CCCCO`, the activity change % (negative = inhibition) in assay [1] is 5.68% and 1.89%. The Potency entry in [2], in [15], in [3], in [5], in [8] and in assay [9] was “inactive” each time. The Potency result in assay [10] and in [11] was “inactive” each time. In assay [14], the ratio activity, negative = inhibition was 1.65%. Also, the activation in assay [6] is 0.244% and -1.87%; in assay [12], -0.013% and -0.728%. The max response in [13] was -5.14% and -4.07%.

In the case of `O=P(O)(O)O`, the activity change % (negative = inhibition) in [1] is -9.56%. Besides, the Potency result in [2], in [15], in [3], in assay [5], in assay [8] and in assay [9] was “inactive” each time. Further, in assay [10], the Potency result was “inactive”. Further, the ratio activity, negative = inhibition in assay [14] was 2.1%. Besides, the activation in assay [7] is -0.144%; in [12], -1.09%. Further, in assay [13], the max response is -4.49%.

On to `Cc1ncc[nH]1`, for which the activity change % (negative = inhibition) in [1] was -11.5%. In addition, the Potency result in assay [2], in assay [15], in assay [3], in assay [4], in [5] and in assay [8] was “inactive” in each case. The Potency result in [9], in assay [10] and in [11] was “inactive” in each case. Besides, the activation in assay [6] is -3.81%; in assay [7], 0.166%; in [12], 0.165%. For the same compound, in [13], the max response is -1.93%.

On to `CO[C@@H]1[C@H](OC(=O)/C=C/C=C/C=C/C=C/C(=O)O)CC[C@]2(CO2)[C@H]1[C@@]1(C)O[C@@H]1CC=C(C)C`, for which the activity change % (negative = inhibition) in assay [1] was 15%. Besides, the Potency entry in [2] is “inactive”. Further, the Potency in assay [5] was 13.7 µM (active). Moreover, the activation in [6] was -4.17%; in assay [7], -0.892%; in assay [12], 1.85%. Further, the max response in assay [13] is -0.833%.
